About 8,800 targets were measured; listed, in parts, are those with a hit and a random draw of the rest. About 0.5% of all pairs of compound and target were hits.
Key:
Experiment in all cases: log2 fold change, soluble protein after heating vs DMSO (PISA); higher = thermal stabilisation; K562 lysate, 10 uM; active = over 0.2 and 3.5 SD of the protein, either way, in both replicates (recomputed)
[1] = compound: C#Cc1cccc(Nc2ncnc3cc(OCCOC)c(OCCOC)cc23)c1 [erlotinib]
Method in brief: (§1)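 The values are log-two fold changes in thermal stability compared with solvent controls and come from duplicates. They were obtained by TMTpro 16plex LC-MS/MS, with channel sums equalised, on the supernatant after 21,000xg for 90 min. That supernatant came from crude K562 extract at 1 mg/mL protein treated with 10 μM compound for 30 min, heated for 3 min across 48°C-58°C, pooled and brought to 0.5% NP-40 at 4°C.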

[2] = compound: C/C(=N\NC(=O)C1=CC(=CC=C1)S(=O)(=O)N2CCOCC2)/C3=C(C=CC(=C3)Cl)O
Method in brief: as §1

[3] = compound: C1=CC(=CC=C1C2=NC3=C(N2)C=C(C=C3)C(=O)N)OC4=CC=C(C=C4)Cl
Method in brief: as §1

[4] = compound: C1=CC2=C(C=CC(=C2)/C=C\3/C(=O)NC(=NCC4=CC=CS4)S3)N=C1
Method in brief: as §1

[5] = compound: C1=CC2=NC=CN=C2C=C1/C=C/3\C(=O)NC(=O)S3
Method in brief: as §1

[6] = compound: C1=CC=C(C=C1)C2=NC(=C(N2)C3=CC=NC=C3)C4=CC(=C(C=C4)Cl)O
Method in brief: as §1

[7] = compound: C1=CC=C2C(=C1)C3=NNC4=CC=CC(=C43)C2=O
Method in brief: as §1

[8] = compound: C1CCN(C1)C(=O)NC2=CC=CC(=C2)NC3=NC=C(C(=N3)NCCC4=CN=CN4)Br
Method in brief: as §1

[9] = compound: C1CN(CCC1(CC2=CC=C(C=C2)Cl)N)C3=NC=NC4=C3C=CN4
Method in brief: as §1

[10] = compound: C1COCCN1CCN2C3=CC=CC=C3N=C2NC(=O)C4=CC(=CC=C4)[N+](=O)[O-] [IRAK-1-4 Inhibitor I]
Method in brief: as §1

[11] = compound: C=CC(=O)N1CCC[C@@H](n2nc(-c3ccc(Oc4ccccc4)cc3)c3c(N)ncnc32)C1 [ibrutinib]
Method in brief: as §1

[12] = compound: CC(=O)c1cnc2ccc(-c3cc(Cl)c(O)c(Cl)c3)nc2c1N[C@H]1CC[C@H](CN(C)C)CC1
Method in brief: as §1

[13] = compound: CC(C)(C)Cn1c(N)nc2ccc(-c3[nH]c(C(C)(C)C)nc3-c3ccc(F)cc3)nc21 [ralimetinib]
Method in brief: as §1

[14] = compound: CC(C)(O)CC(=O)NCCn1ccc2ncnc(Nc3ccc(Oc4cccc(C(F)(F)F)c4)c(Cl)c3)c21
Method in brief: as §1

[15] = compound: CC(C)C1=C2N=C(C=C(N2N=C1)NCC3=CC=CC=C3)NCCCCCCN
Method in brief: as §1

[16] = compound: CC1=C(C(CC(=O)N1)C2=CC=C(C=C2)C(F)(F)F)C(=O)NC3=C(C=C4C(=C3)C=NN4)F
Method in brief: as §1

[17] = compound: CC1=C(C2=C(C=C1)C(=O)C3=CC=CC=C3N2CCCN)C
Method in brief: as §1

[18] = compound: CC1=C(C=C(C=C1)NC(=O)C2=CC(=CC=C2)C(C)(C)C#N)NC3=CC4=C(C=C3)N=CN(C4=O)C
Method in brief: as §1

[19] = compound: CC1=C(C=C(C=C1)NC(=O)C2=CC(=CC=C2)N(C)C)NC(=O)C3=CC=C(C=C3)O
Method in brief: as §1

[20] = compound: CC1=CC=C(C=C1)SC2=C3C=C(SC3=CN=C2)C(=O)N
Method in brief: as §1

Measured: log2 fold change

VPS35L (UniProt Q7Z3J2)
Chain of UniProt Q7Z3J2 (Q7Z3J2 whole entry, looked up): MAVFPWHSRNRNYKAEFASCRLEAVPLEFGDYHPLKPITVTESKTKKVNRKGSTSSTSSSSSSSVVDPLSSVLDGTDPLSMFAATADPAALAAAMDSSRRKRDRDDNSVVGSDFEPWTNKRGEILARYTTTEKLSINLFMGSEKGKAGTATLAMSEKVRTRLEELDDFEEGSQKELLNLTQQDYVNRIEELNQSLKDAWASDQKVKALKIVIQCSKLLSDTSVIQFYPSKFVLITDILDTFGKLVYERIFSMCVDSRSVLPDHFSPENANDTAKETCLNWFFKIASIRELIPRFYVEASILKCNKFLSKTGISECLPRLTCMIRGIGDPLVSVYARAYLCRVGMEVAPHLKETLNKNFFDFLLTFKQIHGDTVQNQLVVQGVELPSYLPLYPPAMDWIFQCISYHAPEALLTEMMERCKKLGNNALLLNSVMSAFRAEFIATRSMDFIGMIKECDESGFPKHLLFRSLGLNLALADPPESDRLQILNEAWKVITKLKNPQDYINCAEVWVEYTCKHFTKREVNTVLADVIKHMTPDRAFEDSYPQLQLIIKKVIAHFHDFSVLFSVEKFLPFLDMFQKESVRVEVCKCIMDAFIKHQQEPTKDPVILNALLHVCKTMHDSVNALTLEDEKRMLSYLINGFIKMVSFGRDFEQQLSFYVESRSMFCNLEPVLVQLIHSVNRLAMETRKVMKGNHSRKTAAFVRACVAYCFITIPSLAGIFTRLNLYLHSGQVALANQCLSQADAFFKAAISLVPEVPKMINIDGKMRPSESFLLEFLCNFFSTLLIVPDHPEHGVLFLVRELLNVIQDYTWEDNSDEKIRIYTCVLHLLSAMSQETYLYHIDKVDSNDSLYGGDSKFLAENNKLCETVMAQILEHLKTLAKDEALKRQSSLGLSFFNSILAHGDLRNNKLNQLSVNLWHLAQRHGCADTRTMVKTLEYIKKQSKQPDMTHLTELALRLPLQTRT
inactive: [1] 0.005 | [2] -0.016 | [3] -0.028 | [4] -0.001 | [5] 0.002 | [6] 0.006 | [7] -0.038 | [8] -0.028 | [9] 0.006 | [10] 0.04 | [11] 0.011 | [12] 0.023 | [13] -0.003 | [14] -0.032 | [15] 0.003 | [16] 0.007 | [17] 0.018 | [18] -0.021 | [19] 0.009 | [20] -0.005

VPS13C (UniProt Q709C8)
inactive: [1] -0.007 | [2] -0.003 | [3] 0.038 | [4] 0.008 | [5] 0.017 | [6] -0.013 | [7] -0.021 | [8] 0.042 | [9] -0.012 | [10] 0.004 | [11] -0.011 | [12] 0.005 | [13] 0.02 | [14] 0.006 | [15] -0.001 | [17] -0.066 | [18] 0.041 | [19] -0.007 | [20] -0.053
active: [16] 0.251

VRK1 (UniProt Q99986)
inactive: [1] 0.009 | [2] -0.05 | [3] 0.002 | [4] 0.049 | [5] 0.015 | [6] 0.024 | [7] -0.02 | [8] 0 | [9] 0.02 | [10] -0.02 | [11] 0.008 | [12] 0.035 | [13] 0.122 | [14] 0.005 | [15] -0.008 | [16] -0.013 | [17] 0.007 | [18] -0.015 | [19] 0.018 | [20] 0.003

ZNF318 (UniProt Q5VUA4)
inactive: [1] 0.026 | [2] -0.033 | [3] -0.054 | [4] -0.015 | [5] -0.078 | [6] 0.003 | [7] 0.004 | [8] 0.023 | [9] 0.004 | [10] 0.012 | [11] 0.022 | [12] -0.043 | [13] 0.029 | [14] -0.06 | [15] 0.014 | [16] 0.023 | [17] 0.038 | [18] -0.036 | [19] 0.046 | [20] 0.083

VAC14 (UniProt Q08AM6)
inactive: [1] -0.007 | [2] 0.02 | [3] -0.004 | [4] 0.032 | [5] 0.024 | [6] -0.006 | [7] -0.023 | [8] 0.006 | [9] 0.015 | [10] 0.024 | [11] -0.029 | [12] -0.025 | [13] -0.003 | [14] -0.055 | [15] 0.002 | [16] -0.008 | [17] 0.005 | [18] 0.003 | [19] 0.039 | [20] -0.034

ZBTB33 (UniProt Q86T24)
Chain of UniProt Q86T24 (Q86T24 whole entry, looked up): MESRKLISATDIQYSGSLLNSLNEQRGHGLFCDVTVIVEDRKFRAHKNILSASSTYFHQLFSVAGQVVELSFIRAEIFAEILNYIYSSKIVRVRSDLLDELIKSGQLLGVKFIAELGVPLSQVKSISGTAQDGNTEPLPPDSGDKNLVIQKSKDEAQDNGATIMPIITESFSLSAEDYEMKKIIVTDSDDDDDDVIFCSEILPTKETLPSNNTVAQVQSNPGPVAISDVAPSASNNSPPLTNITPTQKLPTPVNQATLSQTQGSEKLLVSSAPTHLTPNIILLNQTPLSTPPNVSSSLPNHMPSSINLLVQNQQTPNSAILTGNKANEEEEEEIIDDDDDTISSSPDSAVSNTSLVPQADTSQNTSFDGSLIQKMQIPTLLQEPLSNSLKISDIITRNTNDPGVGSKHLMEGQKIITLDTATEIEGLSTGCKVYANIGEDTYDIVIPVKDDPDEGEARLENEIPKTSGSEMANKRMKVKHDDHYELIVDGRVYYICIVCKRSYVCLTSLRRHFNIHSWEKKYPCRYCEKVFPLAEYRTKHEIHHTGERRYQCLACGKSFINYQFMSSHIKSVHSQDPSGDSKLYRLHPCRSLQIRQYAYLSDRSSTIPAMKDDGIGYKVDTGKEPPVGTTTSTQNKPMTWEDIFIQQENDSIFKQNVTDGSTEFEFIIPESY
inactive: [1] 0 | [2] 0.012 | [3] 0.101 | [4] 0.062 | [5] 0.144 | [6] -0.025 | [7] -0.101 | [8] -0.053 | [9] 0.068 | [10] -0.042 | [11] 0.258 | [12] 0.183 | [13] -0.058 | [14] -0.158 | [15] 0.141 | [16] -0.027 | [17] 0.109 | [18] 0.129 | [19] 0.044 | [20] 0.109

WDR24 (UniProt Q96S15)
Chain of UniProt Q96S15 (Q96S15 whole entry, looked up): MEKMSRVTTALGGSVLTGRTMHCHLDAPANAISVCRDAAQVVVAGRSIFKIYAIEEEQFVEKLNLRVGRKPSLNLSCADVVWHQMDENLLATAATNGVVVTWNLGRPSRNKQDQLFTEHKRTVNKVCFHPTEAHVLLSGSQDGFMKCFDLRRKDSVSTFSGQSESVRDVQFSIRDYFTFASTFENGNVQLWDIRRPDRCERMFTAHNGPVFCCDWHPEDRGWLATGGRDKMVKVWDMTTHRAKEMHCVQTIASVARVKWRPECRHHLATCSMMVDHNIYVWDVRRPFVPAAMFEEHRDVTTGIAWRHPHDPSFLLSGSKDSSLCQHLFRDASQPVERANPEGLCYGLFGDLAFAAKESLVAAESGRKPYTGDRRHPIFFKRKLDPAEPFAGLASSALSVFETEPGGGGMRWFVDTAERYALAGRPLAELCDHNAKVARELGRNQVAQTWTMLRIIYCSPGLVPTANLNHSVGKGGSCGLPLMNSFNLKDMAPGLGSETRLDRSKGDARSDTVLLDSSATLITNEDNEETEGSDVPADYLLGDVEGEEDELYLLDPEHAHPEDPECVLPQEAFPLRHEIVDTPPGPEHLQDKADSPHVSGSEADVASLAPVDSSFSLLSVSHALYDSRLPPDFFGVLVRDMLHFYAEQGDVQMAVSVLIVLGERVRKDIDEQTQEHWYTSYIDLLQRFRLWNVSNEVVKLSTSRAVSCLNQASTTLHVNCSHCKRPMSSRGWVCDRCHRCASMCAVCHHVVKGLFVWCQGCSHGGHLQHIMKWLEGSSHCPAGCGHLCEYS
inactive: [1] 0.023 | [2] 0.014 | [3] 0.029 | [4] -0.042 | [5] -0.018 | [6] 0.058 | [7] -0.012 | [8] -0.034 | [9] -0.007 | [10] 0.034 | [11] -0.044 | [12] -0.016 | [13] 0.025 | [14] -0.022 | [15] 0.041 | [16] 0.055 | [17] -0.011 | [18] 0.033 | [19] -0.034 | [20] 0.021

UQCRC2 (UniProt P22695)
Chain of UniProt P22695 (P22695 whole entry, looked up): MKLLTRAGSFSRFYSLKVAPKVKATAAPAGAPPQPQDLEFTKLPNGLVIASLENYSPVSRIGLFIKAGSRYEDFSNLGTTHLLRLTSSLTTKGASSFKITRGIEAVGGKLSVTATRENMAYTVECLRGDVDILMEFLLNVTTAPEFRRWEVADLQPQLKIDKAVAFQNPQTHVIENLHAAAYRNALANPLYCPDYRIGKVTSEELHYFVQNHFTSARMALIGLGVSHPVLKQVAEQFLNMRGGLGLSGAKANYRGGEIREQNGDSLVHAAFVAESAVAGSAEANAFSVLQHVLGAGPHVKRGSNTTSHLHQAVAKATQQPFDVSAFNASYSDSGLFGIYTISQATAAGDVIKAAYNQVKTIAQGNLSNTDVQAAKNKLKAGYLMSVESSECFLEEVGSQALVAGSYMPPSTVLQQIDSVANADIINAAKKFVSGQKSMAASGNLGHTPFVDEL
inactive: [1] 0 | [2] -0.029 | [3] 0.006 | [4] -0.005 | [5] -0.019 | [6] 0.01 | [7] 0.013 | [8] -0.001 | [9] 0.019 | [10] 0.014 | [11] -0.022 | [12] 0.001 | [13] 0.005 | [14] -0.04 | [15] -0.005 | [16] -0.001 | [17] 0.012 | [18] 0.029 | [19] 0.003 | [20] -0.013

VRK2 (UniProt Q86Y07)
inactive: [1] 0.04 | [2] 0.039 | [3] 0.113 | [4] -0.058 | [5] -0.056 | [6] 0 | [7] 0.064 | [8] 0.064 | [9] 0.196 | [10] 0.049 | [11] 0.049 | [12] 0.106 | [13] 0.155 | [14] -0.041 | [15] -0.037 | [16] -0.036 | [17] -0.026 | [18] -0.021 | [19] 0.023 | [20] 0.149

ZMYND8 isoform 19 (UniProt Q9ULU4)
inactive: [1] -0.012 | [2] -0.058 | [3] 0.023 | [4] 0.011 | [5] -0.037 | [6] 0.024 | [7] -0.077 | [8] -0.021 | [9] 0.018 | [10] -0.025 | [11] 0.111 | [12] -0.02 | [13] 0.047 | [14] 0.007 | [15] 0.002 | [16] 0.007 | [17] 0.027 | [18] 0.02 | [19] 0.011 | [20] 0.037

ZHX1 (UniProt Q9UKY1)
inactive: [1] 0.02 | [2] -0.094 | [3] 0.082 | [4] 0.051 | [5] -0.027 | [6] -0.027 | [7] -0.077 | [8] -0.119 | [9] 0.026 | [10] -0.055 | [11] -0.026 | [12] 0.015 | [13] -0.007 | [14] 0.034 | [15] 0.127 | [16] 0.109 | [17] -0.144 | [18] -0.053 | [19] 0.024 | [20] -0.013

ZC3H11A (UniProt O75152)
inactive: [1] 0.021 | [2] -0.048 | [3] -0.027 | [4] 0.004 | [5] -0.048 | [6] 0.029 | [7] -0.02 | [8] -0.011 | [9] -0.003 | [10] -0.012 | [11] 0.025 | [12] -0.1 | [13] 0.019 | [14] -0.034 | [15] 0.025 | [16] 0.084 | [17] -0.016 | [18] 0.041 | [19] 0.041 | [20] -0.096

VAV3 isoform 4 (UniProt Q9UKW4)
inactive: [1] 0.035 | [2] 1.07 | [3] -0.029 | [4] -0.144 | [5] 0.117 | [6] 0.012 | [7] -0.133 | [8] 0.148 | [9] -0.08 | [10] -0.017 | [11] 0.068 | [12] -0.109 | [13] -0.049 | [14] -0.013 | [15] -0.028 | [16] -0.013 | [17] 0.085 | [18] -0.03 | [19] -0.026 | [20] 0.058

WDR7 (UniProt Q9Y4E6)
Chain of UniProt Q9Y4E6 (Q9Y4E6 whole entry, looked up): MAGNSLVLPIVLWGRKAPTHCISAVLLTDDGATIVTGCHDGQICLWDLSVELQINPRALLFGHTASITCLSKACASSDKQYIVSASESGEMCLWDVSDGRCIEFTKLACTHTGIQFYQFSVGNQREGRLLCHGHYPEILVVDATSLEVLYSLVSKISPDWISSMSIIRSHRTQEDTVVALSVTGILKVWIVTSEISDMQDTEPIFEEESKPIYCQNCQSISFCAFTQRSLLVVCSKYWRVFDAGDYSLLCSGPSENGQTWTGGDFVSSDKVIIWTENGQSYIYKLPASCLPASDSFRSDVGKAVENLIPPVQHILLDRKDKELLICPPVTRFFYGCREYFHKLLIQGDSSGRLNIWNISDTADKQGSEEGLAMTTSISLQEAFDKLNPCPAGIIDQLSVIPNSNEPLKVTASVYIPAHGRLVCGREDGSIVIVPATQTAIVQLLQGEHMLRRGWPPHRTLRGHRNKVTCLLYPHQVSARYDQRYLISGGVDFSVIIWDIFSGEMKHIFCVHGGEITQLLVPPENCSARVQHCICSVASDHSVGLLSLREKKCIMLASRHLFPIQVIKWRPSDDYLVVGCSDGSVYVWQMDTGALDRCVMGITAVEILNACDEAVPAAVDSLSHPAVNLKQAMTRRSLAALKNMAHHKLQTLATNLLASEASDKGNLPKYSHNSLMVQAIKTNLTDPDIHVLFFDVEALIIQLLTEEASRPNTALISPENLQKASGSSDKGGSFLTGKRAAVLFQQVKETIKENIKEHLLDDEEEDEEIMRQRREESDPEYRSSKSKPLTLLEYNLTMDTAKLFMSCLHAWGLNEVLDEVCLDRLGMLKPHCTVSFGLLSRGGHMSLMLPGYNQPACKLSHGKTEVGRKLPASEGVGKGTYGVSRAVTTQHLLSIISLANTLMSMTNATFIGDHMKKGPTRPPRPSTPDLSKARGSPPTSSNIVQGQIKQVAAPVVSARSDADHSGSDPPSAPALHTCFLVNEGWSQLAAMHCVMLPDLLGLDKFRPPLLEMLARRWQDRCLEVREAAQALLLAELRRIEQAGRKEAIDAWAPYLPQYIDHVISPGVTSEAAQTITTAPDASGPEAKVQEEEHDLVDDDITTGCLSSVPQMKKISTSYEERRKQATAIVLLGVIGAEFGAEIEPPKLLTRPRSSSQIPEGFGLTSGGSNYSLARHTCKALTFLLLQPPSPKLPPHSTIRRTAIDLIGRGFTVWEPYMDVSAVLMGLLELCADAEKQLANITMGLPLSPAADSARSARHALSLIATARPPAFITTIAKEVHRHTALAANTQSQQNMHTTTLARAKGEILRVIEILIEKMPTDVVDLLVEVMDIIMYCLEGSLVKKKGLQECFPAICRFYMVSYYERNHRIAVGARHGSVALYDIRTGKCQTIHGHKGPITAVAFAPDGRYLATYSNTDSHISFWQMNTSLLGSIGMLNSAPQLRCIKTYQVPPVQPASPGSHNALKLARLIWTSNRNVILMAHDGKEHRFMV
inactive: [1] 0.05 | [2] -0.076 | [3] -0.016 | [4] -0.059 | [5] -0.001 | [6] -0.005 | [7] -0.038 | [8] 0.018 | [9] 0.042 | [10] 0.01 | [11] 0.067 | [12] 0.04 | [13] 0.063 | [14] -0.075 | [15] -0.03 | [16] -0.005 | [17] -0.013 | [18] 0.037 | [19] -0.06 | [20] -0.013

WDR62 isoform 4 (UniProt O43379)
inactive: [1] 0.017 | [2] -0.027 | [3] -0.018 | [4] -0.007 | [5] -0.012 | [6] 0.017 | [7] -0.052 | [8] 0.024 | [9] -0.008 | [10] 0.011 | [11] -0.023 | [12] 0.027 | [13] 0.013 | [14] -0.051 | [15] -0.007 | [16] 0.033 | [17] -0.016 | [18] 0.023 | [19] -0.002 | [20] -0.029

ZC3HC1 (UniProt Q86WB0)
Chain of UniProt Q86WB0 (Q86WB0 whole entry, looked up): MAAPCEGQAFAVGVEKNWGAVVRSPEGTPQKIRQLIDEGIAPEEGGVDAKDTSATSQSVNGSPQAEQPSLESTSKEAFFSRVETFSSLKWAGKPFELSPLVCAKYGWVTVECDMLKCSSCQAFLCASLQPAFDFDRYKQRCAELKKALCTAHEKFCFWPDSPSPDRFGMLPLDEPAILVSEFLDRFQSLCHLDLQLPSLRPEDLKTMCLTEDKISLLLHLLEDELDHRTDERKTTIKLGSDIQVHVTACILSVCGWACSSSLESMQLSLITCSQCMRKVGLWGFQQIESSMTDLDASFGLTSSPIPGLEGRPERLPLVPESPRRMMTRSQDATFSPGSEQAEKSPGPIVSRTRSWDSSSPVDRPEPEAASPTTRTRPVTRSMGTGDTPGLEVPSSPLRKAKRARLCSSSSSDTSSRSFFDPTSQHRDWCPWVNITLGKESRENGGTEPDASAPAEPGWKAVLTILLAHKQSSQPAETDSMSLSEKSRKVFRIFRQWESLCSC
inactive: [1] 0.011 | [2] -0.123 | [3] -0.006 | [4] 0.005 | [5] -0.009 | [6] 0.007 | [7] 0.009 | [8] 0.011 | [9] 0.018 | [10] -0.003 | [11] -0.021 | [12] 0.013 | [13] 0.033 | [14] -0.004 | [15] -0.003 | [16] 0.012 | [17] 0.004 | [18] -0.002 | [19] 0.006 | [20] 0.013
